Measurements published in publication PMC11102866, “Nucleosome-bound NR5A2 structure reveals pioneer factor mechanism by DNA minor groove anchor competition”.
Where a chain is given by its changes, count along the chain named. Names may count otherwise.

B1: 4 (nucleosome)
DNA 1: ATCCTGTCAAGGCCAGGTGCCGAGGCCGCTCAATTGGTCGTAGACAGCTCTAGCACCGCTTAAACGCACGTACGCGCTGTCCCCCGCGTTTTAACCGCCAAGGGGATTACTCCCTAGTCTCCAGGCACGTGTCAGATATATACATCCTGTGAT
DNA 2: ATCACAGGATGTATATATCTGACACGTGCCTGGAGACTAGGGAGTAATCCCCTTGGCGGTTAAAACGCGGGGGACAGCGCGTACGTGCGTTTAAGCGGTGCTAGAGCTGTCTACGACCAATTGAGCGGCCTCGGCACCTGGCCTTGACAGGAT
modifications: reconstituted with mouse histones H2A, H2B, H3.3 and H4
B2: 35 (nucleosome)
DNA 1: B1 DNA 1 with T7G, C8A, A9G, G11A, G12T, A15C, G40A, T41A, A42G, A44C
DNA 2: B1 DNA 2 with T110G, T112C, A113T, C114T, T139G, C142A, C143T, T145C, G146T, A147C
modifications: reconstituted with mouse histones H2A, H2B, H3.3 and H4
B3: 28 (nucleosome)
DNA 1: ATCCTGGAGAATCCCGGTGCCGAGGCCGCTTCAAGGCCAGTAGACAGCTCTAGCACCGCTTAAACGCACGTACGCGCTGTCCCCCGCGTTTTAACCGCCAAGGGGATTACTCCCTAGTCTCCAGGCACGTGTCAGATATATACATCCTGTGAT
DNA 2: ATCACAGGATGTATATATCTGACACGTGCCTGGAGACTAGGGAGTAATCCCCTTGGCGGTTAAAACGCGGGGGACAGCGCGTACGTGCGTTTAAGCGGTGCTAGAGCTGTCTACTGGCCTTGAAGCGGCCTCGGCACCGGGATTCTCCAGGAT
modifications: reconstituted with mouse histones H2A, H2B, H3.3 and H4
B4: 31 (nucleosome)
DNA 1: B3 DNA 1 with T31C, C32A, A34T, G35C, G36A, C37A, C38G, A39G, G40C, T41C
DNA 2: B3 DNA 2 with A113G, C114G, T115C, G116C, G117T, C118T, C119G, T120A, G122T, A123G
modifications: reconstituted with mouse histones H2A, H2B, H3.3 and H4
B5: 33 (nucleosome)
DNA 1: B3 DNA 1 with T31C, C32A, A34T, G35T, G36T, C38A, T41G, A42C, G43C
DNA 2: B3 DNA 2 with C111G, T112G, A113C, G116T, C118A, C119A, T120A, G122T, A123G
modifications: reconstituted with mouse histones H2A, H2B, H3.3 and H4
B6: 36 (nucleosome)
DNA 1: ATCCTGGAGAATCCCGGTGCCGAGGCCGCTCAATTGGTTCAAGGCCACTCTAGCACCGCTTAAACGCACGTACGCGCTGTCCCCCGCGTTTTAACCGCCAAGGGGATTACTCCCTAGTCTCCAGGCACGTGTCAGATATATACATCCTGTGAT
DNA 2: ATCACAGGATGTATATATCTGACACGTGCCTGGAGACTAGGGAGTAATCCCCTTGGCGGTTAAAACGCGGGGGACAGCGCGTACGTGCGTTTAAGCGGTGCTAGAGTGGCCTTGAACCAATTGAGCGGCCTCGGCACCGGGATTCTCCAGGAT
modifications: reconstituted with mouse histones H2A, H2B, H3.3 and H4
B7: 37 (nucleosome)
DNA 1: B6 DNA 1 with T39C, C40T, A41C, G43A, C45G, A47C, C48A
DNA 2: B6 DNA 2 with G106T, T107G, G109C, C111T, T113G, G114A, A115G
modifications: reconstituted with mouse histones H2A, H2B, H3.3 and H4
B8: 32 (nucleosome)
DNA 1: ATCCTGGAGAATCCCGGTGCCGAGGCCGCTCAATTCAAGGCCAACAGCTCTAGCACCGCTTAAACGCACGTACGCGCTGTCCCCCGCGTTTTAACCGCCAAGGGGATTACTCCCTAGTCTCCAGGCACGTGTCAGATATATACATCCTGTGAT
DNA 2: ATCACAGGATGTATATATCTGACACGTGCCTGGAGACTAGGGAGTAATCCCCTTGGCGGTTAAAACGCGGGGGACAGCGCGTACGTGCGTTTAAGCGGTGCTAGAGCTGTTGGCCTTGAATTGAGCGGCCTCGGCACCGGGATTCTCCAGGAT
modifications: reconstituted with mouse histones H2A, H2B, H3.3 and H4
B9: 38 (nucleosome)
DNA 1: B8 DNA 1 with C36G, A37G, A38T, G39C, C41T, C45G, A46G, G47C, T49A
DNA 2: B8 DNA 2 with A105T, C107G, T108C, G109C, G113A, C115G, T116A, T117C, G118C
modifications: reconstituted with mouse histones H2A, H2B, H3.3 and H4
B10: 34 (nucleosome)
DNA 1: B8 DNA 1 with C36G, A37T, A38C, G39A, G40A, C41G, C42G, A43C, A44C, C45A
DNA 2: B8 DNA 2 with G109T, T110G, T111G, G112C, G113C, C114T, C115T, T116G, T117A, G118C
modifications: reconstituted with mouse histones H2A, H2B, H3.3 and H4
B11: 25 (nucleosome)
DNA 1: ATCCTGGAGAATCCCGGTGCCGAGGCCTCAAGGCCAGTCGTAGACAGCTCTAGCACCGCTTAAACGCACGTACGCGCTGTCCCCCGCGTTTTAACCGCCAAGGGGATTACTCCCTAGTCTCCAGGCACGTGTCAGATATATACATCCTGTGAT
DNA 2: ATCACAGGATGTATATATCTGACACGTGCCTGGAGACTAGGGAGTAATCCCCTTGGCGGTTAAAACGCGGGGGACAGCGCGTACGTGCGTTTAAGCGGTGCTAGAGCTGTCTACGACTGGCCTTGAGGCCTCGGCACCGGGATTCTCCAGGAT
modifications: reconstituted with mouse histones H2A, H2B, H3.3 and H4
B12: 29 (nucleosome)
DNA 1: B3 DNA 1 with T31C, C32T, A33C, G35A, C37G, A39C, G40A
DNA 2: B3 DNA 2 with C114T, T115G, G117C, C119T, T121G, G122A, A123G
modifications: reconstituted with mouse histones H2A, H2B, H3.3 and H4
B13: 26 (nucleosome)
DNA 1: B11 DNA 1 with T28G, C29T, A30C, G32A, C34G, A36C, G37A
DNA 2: B11 DNA 2 with C117T, T118G, G120C, C122T, T124G, G125A, A126C
modifications: reconstituted with mouse histones H2A, H2B, H3.3 and H4
B14: 27 (nucleosome)
DNA 1: B3 DNA 1 with T31C, C32A, A34G, G36C, C38A, A39C
DNA 2: B3 DNA 2 with T115G, G116T, C118G, T120C, G122T, A123G
modifications: reconstituted with mouse histones H2A, H2B, H3.3 and H4
B15: 30 (nucleosome)
DNA 1: B6 DNA 1 with A33T, T34C, T35A, G36A, T38G, T39C, G44A, C46A, A47G
DNA 2: B11 DNA 2 with A113T, C114G, A116C, G119T, C121A, C122T, T123G, T124A, A126C
modifications: reconstituted with mouse histones H2A, H2B, H3.3 and H4

molecular target: NR5A2 wild type;histone octamer (Homo sapiens;, UniProt O00482;C0HKE1;Q6ZWY9;P84244;P62806 1-541;2-130;2-126;2-136;2-103, |); experiment: SeEN-seq (EMSA of nucleosome library followed by sequencing); 0.8 uM human NR5A2; 20 mM Tris-HCl pH 7.5, 120 mM NaCl, 1 mM MgCl2, 10 uM ZnCl2, 1 mM DTT, 100 ug/ml BSA, room temperature, 30 min; 0.1 uM nucleosome library; high values mean tight binding

Binder	binding signal
B1	4.82 log2 enrichment (bound/unbound, relative to Widom 601)
B2	0.694 log2 enrichment (bound/unbound, relative to Widom 601)
B3	0.697 log2 enrichment (bound/unbound, relative to Widom 601)
B4	0.845 log2 enrichment (bound/unbound, relative to Widom 601)
B5	2.48 log2 enrichment (bound/unbound, relative to Widom 601)
B6	0.81 log2 enrichment (bound/unbound, relative to Widom 601)
B7	0.722 log2 enrichment (bound/unbound, relative to Widom 601)
B8	1.82 log2 enrichment (bound/unbound, relative to Widom 601)
B9	0.852 log2 enrichment (bound/unbound, relative to Widom 601)
B10	1.32 log2 enrichment (bound/unbound, relative to Widom 601)
B11	0.708 log2 enrichment (bound/unbound, relative to Widom 601)
B12	0.778 log2 enrichment (bound/unbound, relative to Widom 601)
B13	0.635 log2 enrichment (bound/unbound, relative to Widom 601)
B14	0.842 log2 enrichment (bound/unbound, relative to Widom 601)
B15	0.787 log2 enrichment (bound/unbound, relative to Widom 601)

molecular target: mouse Nr5a2 wild type;histone octamer (Mus musculus;, UniProt P45448;C0HKE1;Q6ZWY9;P84244;P62806 1-560;2-130;2-126;2-136;2-103, |); experiment: SeEN-seq (EMSA of nucleosome library followed by sequencing); 1.2 uM mouse Nr5a2; 20 mM Tris-HCl pH 7.5, 120 mM NaCl, 1 mM MgCl2, 10 uM ZnCl2, 1 mM DTT, 100 ug/ml BSA, room temperature, 30 min; 0.1 uM nucleosome library; high values mean tight binding

Binder	binding signal
B1	3.77 log2 enrichment (bound/unbound, relative to Widom 601)
B2	0.841 log2 enrichment (bound/unbound, relative to Widom 601)
B3	0.72 log2 enrichment (bound/unbound, relative to Widom 601)
B4	0.725 log2 enrichment (bound/unbound, relative to Widom 601)
B5	2.25 log2 enrichment (bound/unbound, relative to Widom 601)
B6	0.77 log2 enrichment (bound/unbound, relative to Widom 601)
B7	0.546 log2 enrichment (bound/unbound, relative to Widom 601)
B8	1.7 log2 enrichment (bound/unbound, relative to Widom 601)
B9	0.628 log2 enrichment (bound/unbound, relative to Widom 601)
B10	1.03 log2 enrichment (bound/unbound, relative to Widom 601)
B11	0.587 log2 enrichment (bound/unbound, relative to Widom 601)
B12	0.664 log2 enrichment (bound/unbound, relative to Widom 601)
B13	0.66 log2 enrichment (bound/unbound, relative to Widom 601)
B14	0.575 log2 enrichment (bound/unbound, relative to Widom 601)
B15	0.718 log2 enrichment (bound/unbound, relative to Widom 601)
